A number with no mark means an inactive call. Records with an inconclusive call do not appear. Calls of active or inactive are those of the source. Calls come from the whole dose curve; as a rule, active = well fitted curve in the direction sought with a large enough effect; inconclusive = small, poorly fitted or top-dose-only effect, or another doubt; inactive = no such curve, though single readings can be large; an effect the other way counts as inactive or inconclusive.
Molecular target: Cytochrome P450 3A4 (Homo sapiens) (UniProt P08684)
Assay: qHTS Assay for Activators of Cytochrome P450 3A4 (AID 885); note: nearly all actives have a fitted effect of over 65% in size
Conditions: recombinant CYP3A4, Luciferin-PPXE luminescence, 60 min; series mostly up to 11.4 µM; activity change, positive = activation: at the top concentration
How it was run: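 CYP3A4 activity: Luciferin-PPXE O-dealkylation, 25uM substrate, 200mM KPO4, RT throughout. Read-out is luciferase luminescence; higher values reflect activation.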

Cytochrome P450 3A4 (Homo sapiens), sequence (P08684 whole entry, looked up): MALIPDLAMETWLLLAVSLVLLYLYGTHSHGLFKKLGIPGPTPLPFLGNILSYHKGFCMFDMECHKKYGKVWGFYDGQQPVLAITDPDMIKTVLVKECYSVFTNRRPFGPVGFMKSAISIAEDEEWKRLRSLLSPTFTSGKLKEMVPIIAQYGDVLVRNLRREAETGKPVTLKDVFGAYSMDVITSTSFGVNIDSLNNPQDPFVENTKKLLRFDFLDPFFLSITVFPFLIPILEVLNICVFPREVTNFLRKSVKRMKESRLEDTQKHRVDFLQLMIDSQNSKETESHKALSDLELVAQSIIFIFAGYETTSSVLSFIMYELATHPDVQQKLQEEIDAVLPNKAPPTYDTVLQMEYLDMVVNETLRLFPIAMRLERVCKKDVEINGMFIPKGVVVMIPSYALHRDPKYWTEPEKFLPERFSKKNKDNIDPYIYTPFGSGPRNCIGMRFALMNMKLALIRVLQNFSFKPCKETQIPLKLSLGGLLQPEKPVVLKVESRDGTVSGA

For `ClC(=Nc1cccc2ccccc12)N(c1ccccc1)c1ccccc1`, which “activity change, positive = activation” value is on record?
The value was -43.5%.

`Cc1ccc(-c2nc(-c3nccc4ccccc34)oc2-c2ccccc2)cc1` was tested. Which “activity change, positive = activation” value did it give?
Its value is -34.4%.

`COc1ccc(Oc2ncc3nc(CCc4ccccc4)c(=O)n(C4CC4)c3n2)cc1` was tested. Which “activity change, positive = activation” value did it give?
The value was -49.1% [at 57.1 µM].

How did the “activity change, positive = activation” value turn out when `COc1ccc2c(=O)cc(-c3ccncc3)oc2c1OC` was run?
The value was -37.4%.

With `COc1cccc(Nc2ncc3ncc(=O)n(C4CC4)c3n2)c1` as the compound, how does the “activity change, positive = activation” value read?
Its value is -59.8% [at 57.1 µM].

For `c1ccc2cc(NCNc3ccc4ccccc4c3)ccc2c1`, which “activity change, positive = activation” value is on record?
Its value is -38.8%.

`N#Cc1c(NC(=O)C(F)(F)F)sc2c3c(=O)c4ccccc4c(=O)c=3oc3ccccc3c12` was tested. Which “activity change, positive = activation” value did it give?
The value was -33.2%.

How did the “activity change, positive = activation” value turn out when `O=C1Oc2ccccc2C(=O)/C1=C\N1C(=O)N/C(=C\c2ccccc2O)C1=O` was run?
The value was -44.8%.

With `Cc1cccc(CNc2ncnc3ccc(-c4ccc(C(=O)N(C)C)cc4)cc23)c1` as the compound, how does the “activity change, positive = activation” value read?
Its value is -112% [at 57.1 µM].

`C[N+](C)([O-])CCC=C1c2ccccc2CCc2ccccc21` was tested. Which “activity change, positive = activation” value did it give?
Its value is -84.3%.

`O=C1C(Cl)=C(Sc2nnc3c4ccccc4c4ccccc4c3n2)C(=O)c2ccccc21` was tested. Which “activity change, positive = activation” value did it give?
Its value is -31.2%.

Which “activity change, positive = activation” value does the source give for `COCCn1c(=O)c(CCc2ccccc2)nc2cnc(Oc3cccc(Cl)c3)nc21` here?
Its value is -82.1% [at 57.1 µM].

Molecular target: Cytochrome P450 2D6 (Homo sapiens) (UniProt P10635)
Assay: qHTS Assay for Inhibitors and Substrates of Cytochrome P450 2D6 (AID 891); note: potency is the fitted concentration of half-maximal effect; nearly all actives have a fitted effect of over 60% in size
Conditions: recombinant CYP2D6, luciferin-ME EGE luminescence; series mostly up to 11.4 µM; activity change, negative = inhibition: at the top concentration
How it was run: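 Luminescent read-out of luciferin formed by 5 nM human CYP2D6 demethylating 30 uM Luciferin-ME EGE (Km level) over 60 min at room temperature after NADPH regeneration addition. Data normalized to full inhibition by 1.43 uM quinidine.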

Cytochrome P450 2D6 (Homo sapiens), sequence (P10635 whole entry, looked up): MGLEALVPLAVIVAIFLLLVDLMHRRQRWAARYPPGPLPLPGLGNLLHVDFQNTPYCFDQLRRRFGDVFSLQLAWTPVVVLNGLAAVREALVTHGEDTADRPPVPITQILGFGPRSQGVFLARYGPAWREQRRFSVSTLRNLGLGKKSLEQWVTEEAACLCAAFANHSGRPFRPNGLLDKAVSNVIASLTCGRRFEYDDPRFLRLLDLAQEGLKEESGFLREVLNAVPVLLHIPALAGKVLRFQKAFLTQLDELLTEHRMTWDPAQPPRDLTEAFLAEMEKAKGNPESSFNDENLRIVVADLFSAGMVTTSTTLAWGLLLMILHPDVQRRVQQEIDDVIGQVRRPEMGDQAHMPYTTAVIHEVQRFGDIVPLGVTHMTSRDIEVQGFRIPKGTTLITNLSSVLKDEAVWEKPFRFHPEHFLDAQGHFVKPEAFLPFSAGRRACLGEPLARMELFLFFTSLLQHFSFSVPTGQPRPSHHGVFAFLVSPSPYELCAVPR

For `CN(C)CCCN1c2ccccc2Sc2ccc3ccccc3c21`, which Potency is on record?
Its Potency is 1260 nM (active).

`COc1ccc2c(c1)N(CC[C@H]1CCCCN1C)c1ccccc1S2` was tested. Which Potency did it give?
Its Potency is 50.1 nM (active).

How did the Potency turn out when `CN(C)CCCN1c2ccc3ccccc3c2Sc2cccc(Cl)c21` was run?
The Potency was 501 nM (active).

Which Potency does the source give for `CN(C)CCCN1c2ccc(O)cc2Sc2ccc(Cl)cc21` here?
Its Potency is 126 nM (active).

How did the Potency turn out when `C[C@@H]1CCCN(C[C@@H](O)CN2CCCc3ccccc32)C1` was run?
The Potency was 1580 nM (active).

How did the Potency turn out when `CSc1ccc2c(c1)N(CCCN(C)C)c1ccccc1S2` was run?
Its Potency is 501 nM (active).

With `CN(C)CCCn1c2c3ccccc3ccc2c2oc(=O)c3ccccc3c21` as the compound, how does the Potency read?
Its Potency is 1260 nM (active).

Molecular target: Cytochrome P450 2C19 (Homo sapiens) (UniProt P33261)
Assay: qHTS Assay for Inhibitors and Substrates of Cytochrome P450 2C19 (AID 899); note: nearly all actives have a fitted effect of over 60% in size; note: potency is the fitted concentration of half-maximal effect; for activity, negative = inhibition: % is set by controls: 0 for no effect and ±100 for the full control effect
Conditions: recombinant CYP2C19, luciferin-H EGE luminescence; series mostly up to 11.4 µM; activity, negative = inhibition: at the top concentration
How it was run: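 NADPH-dependent conversion of Luciferin-H EGE (10uM, at KM) by 5nM enzyme in 50mM KPO4, 60 min at 37C following 10 min compound preincubation. Stopped with luciferin detection buffer; luminescence read after 20 min.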

Cytochrome P450 2C19 (Homo sapiens), sequence (P33261 whole entry, looked up): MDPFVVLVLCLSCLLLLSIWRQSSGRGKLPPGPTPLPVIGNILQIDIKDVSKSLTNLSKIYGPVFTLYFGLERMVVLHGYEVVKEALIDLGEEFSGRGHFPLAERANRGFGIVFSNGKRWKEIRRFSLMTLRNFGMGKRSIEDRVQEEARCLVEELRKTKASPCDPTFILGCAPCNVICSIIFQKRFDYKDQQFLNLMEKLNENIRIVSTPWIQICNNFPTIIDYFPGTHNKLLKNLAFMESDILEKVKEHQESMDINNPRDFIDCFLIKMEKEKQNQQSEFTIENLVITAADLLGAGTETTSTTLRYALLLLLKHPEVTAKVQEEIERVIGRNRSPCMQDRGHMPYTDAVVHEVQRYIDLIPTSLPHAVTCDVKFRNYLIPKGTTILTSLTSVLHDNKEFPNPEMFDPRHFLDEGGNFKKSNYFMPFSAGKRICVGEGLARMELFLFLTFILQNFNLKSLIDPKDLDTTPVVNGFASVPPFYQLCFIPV

`ClC(=Nc1cccc2ccccc12)N(c1ccccc1)c1ccccc1` was tested. Which Potency did it give?
The Potency was 2.51 µM (active).

How did the Potency turn out when `COc1ccc(Oc2ncc3nc(CCc4ccccc4)c(=O)n(C4CC4)c3n2)cc1` was run?
Its Potency is 1.58 µM (active).

For `COc1ccc2c(=O)cc(-c3ccncc3)oc2c1OC`, which Potency is on record?
Its Potency is 1.58 µM (active).

`CN(C)CCCN1c2ccc3ccccc3c2Sc2cccc(Cl)c21` was tested. Which Potency did it give?
Its Potency is 5.01 µM (active).

How did the “activity, negative = inhibition” value turn out when `CC(CC(=O)O)(CC(=O)O)c1ccccc1` was run?
Its value is 62.3%.

For `O=C1c2ccccc2C(O)(O)[C@@]1(O)[C@]1(O)C(=O)c2ccccc2C1(O)O`, which “activity, negative = inhibition” value is on record?
The value was 10.9%.

How did the Potency turn out when `c1ccc2cc(NCNc3ccc4ccccc4c3)ccc2c1` was run?
The Potency was 2.51 µM (active).

With `N#Cc1c(NC(=O)C(F)(F)F)sc2c3c(=O)c4ccccc4c(=O)c=3oc3ccccc3c12` as the compound, how does the Potency read?
Its Potency is 0.501 µM (active).

`C[N+](C)([O-])CCC=C1c2ccccc2CCc2ccccc21` was tested. Which Potency did it give?
Its Potency is 0.398 µM (active).

With `O=C1C(Cl)=C(Sc2nnc3c4ccccc4c4ccccc4c3n2)C(=O)c2ccccc21` as the compound, how does the Potency read?
The Potency was 1.58 µM (active).

How did the Potency turn out when `O=[N+]([O-])c1ccc(S(=O)(=O)Cc2ccccc2)c2nonc12` was run?
The Potency was 3.16 µM (active).

For `Nc1nc(Sc2ccc([N+](=O)[O-])c3nonc23)c2[nH]cnc2n1`, which Potency is on record?
Its Potency is 1.58 µM (active).

— PubChem BioAssay (NCATS)
